Rab9 prom act = qHTS Assay for Rab9 Promoter Activators. Huh7 Rab9 promoter-luciferase reporter, luminescence, 24 h. Potency, µM (top dose mostly 9.22 µM), without a hit: at the top dose activation, negative = inhibition, hits mostly activators. hit rate 2.8% among 320,000; also: % of control where 0% means no effect; nearly all actives have a fitted effect of over 60% in size
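Stable Rab9-luc Huh7, 1500 cells/well, 2 h settle; cmpd in DMSO, 24 h, 37 °C/5% CO2; luciferase reagent 10 min RT; luminescence.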
FLuc counter = qHTS profiling assay for firefly luciferase inhibitor/activator using purifed enzyme and Km concentrations of substrates (counterscreen for miR-21 project). purified FLuc, Km substrates, luminescence inhibition. Potency, µM (series often up to 57.5 µM), for inactives: at the top dose activity change, negative = inhibition, most hits filed as inhibitors. hit rate 6.9% among 360,000;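 also: plate controls were vehicle for no effect and reference inhibitor for full effect; nearly all actives have a fitted effect of over 55% in size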
Target sequence (P08659 whole entry, looked up): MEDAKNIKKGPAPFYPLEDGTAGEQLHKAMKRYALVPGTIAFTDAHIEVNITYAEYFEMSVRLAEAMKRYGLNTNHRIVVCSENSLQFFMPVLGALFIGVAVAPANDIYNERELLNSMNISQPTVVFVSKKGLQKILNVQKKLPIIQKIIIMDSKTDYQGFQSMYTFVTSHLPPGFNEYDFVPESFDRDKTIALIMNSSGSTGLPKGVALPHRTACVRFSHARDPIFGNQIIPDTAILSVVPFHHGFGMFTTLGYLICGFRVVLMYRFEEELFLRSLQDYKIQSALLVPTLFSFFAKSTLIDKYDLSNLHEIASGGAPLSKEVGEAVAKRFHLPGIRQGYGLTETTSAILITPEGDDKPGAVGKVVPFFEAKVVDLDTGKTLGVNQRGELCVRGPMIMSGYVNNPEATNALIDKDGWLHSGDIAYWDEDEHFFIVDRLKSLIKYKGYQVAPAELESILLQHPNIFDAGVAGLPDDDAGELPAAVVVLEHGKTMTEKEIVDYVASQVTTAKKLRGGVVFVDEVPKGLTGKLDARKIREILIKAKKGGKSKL
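Biochemical qHTS of compounds, final roughly 60 µM downward over six points, against 10 nM purified firefly luciferase using Km concentrations of substrates (10 uM D-luciferin, 10 uM ATP) in Tris acetate pH 7.5 buffer; luminescence output.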
ELG1 genotox = qHTS screen for small molecules that induce genotoxicity in human embryonic kidney (HEK293T) cells expressing luciferase-tagged ELG1 | HEK293T ELG1-luciferase reporter, luminescence, 16 h | Potency, µM (doses to about 46 µM), without a hit: top-dose activity change, positive = activation, most hits filed as activators | hit rate 1.3% among 330,000; also: % of control where 0% means no effect; nearly all actives have a fitted effect of over 60% in size
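Step 1: seed 2,000 HEK293T ELG1-luciferase cells per well. Step 2: add compound or DMSO, incubate 16 hr at 37 °C. Step 3: ONE-Glo, 30 min at room temperature, read luminescence.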
SMN2 splice enh = qHTS Assay for Enhancers of SMN2 Splice Variant Expression; HEK293 SMN2-luciferase splicing reporter, luminescence, 30-36 h; Potency, µM (doses to about 46.1 µM), inactives show top-dose activity change, positive = activation, most hits filed as activators; hit rate 2.8% among 210,000; AID 1458, 2008; also: % of control where 0% means no effect; nearly all actives have a fitted effect of over 55% in size
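HEK293 cells carry an SMN2 minigene-luciferase reporter in which exon 7 inclusion puts luciferase in frame. Cells were seeded at 2000 cells/well, attached for 10-12 hours, then exposed to compounds for 30-36 hours at 37C before ONE-Glo luminescence.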
NPC1 prom act = qHTS Assay for NPC1 Promoter Activators | hit rate 2.4% among 320,000 | AID 485313, 2010 | Potency, µM (series often up to 9.22 µM), inactives show top-dose activation, most hits filed as activators | Huh7 NPC1 promoter luciferase reporter, 24 h; also: % of control where 0% means no effect; nearly all actives have a fitted effect of over 60% in size
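In 1536-well qHTS, Huh7 cells harboring an NPC1 promoter–luciferase construct received compound for 24 h; activation was quantified by luminescence following luciferase reagent addition.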
ELG1 DNA repair = qHTS screen for small molecules that inhibit ELG1-dependent DNA repair in human embryonic kidney (HEK293T) cells expressing luciferase-tagged ELG1. HEK293T ELG1-luciferase reporter, luminescence, 16 h; DNA damage induced by 5-fluorouridine. Potency, µM (doses to about 46.1 µM), without a hit: top-dose activity change, negative = inhibition, usual class: inhibitors. hit rate 2.3% among 330,000; also: % is scaled to controls: 0 for no effect and ±100 for the full control effect; nearly all actives have a fitted effect of over 55% in size
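Overnight (16 hr) co-exposure of 2,000 cells/well to 5-fluorouridine and compound at 37 °C preceded detection. Luciferase was quantified via ONE-Glo luminescence; loss of signal denotes inhibition.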
Active calls of the source: *; ? = inconclusive; / = no result given; [ ] = another dose, or the depositor's remark. The list is not random: actives were taken first. Their share in the collection is about 9.2%. Calls follow the shape of the dose curve; as a rule, active = well fitted curve in the direction sought with a large enough effect; inconclusive = small, poorly fitted or top-dose-only effect, or another doubt; inactive = no such curve, though single readings can be large; an effect the other way counts as inactive or inconclusive. Potency is read from the fitted curve at half-maximal effect.

SMILES	Rab9 prom act	FLuc counter	ELG1 genotox	SMN2 splice enh	NPC1 prom act	ELG1 DNA repair
COc1ccc(/C=C/C(=O)NC(=S)N2CCN(c3ccccc3OC)CC2)cc1	?	?	18%	/	4µM*	?
Cc1cc(C(=O)CSc2nnnn2-c2ccc(O)cc2)c(C)n1Cc1ccc2c(c1)OCO2	-1%	1%	-38%	-38%	1%	18µM*
COc1ccc(C)cc1NC(=O)c1ccc2c(c1)nnn2C1CCCC1	/	-18%	/	/	/	/
Cc1cc(Cl)c(S(=O)(=O)Nc2cccc(O)c2)cc1OCC(N)=O	-2%	1%	2%	4µM*	-2%	15%
Cc1ccc(C(=O)Oc2ccc3ccc(=O)oc3c2)cc1	0%	2.4µM*	2%	/	-4%	29%
COc1ccc(N2C(=O)C(CC(=O)Nc3ccc(F)cc3)N(Cc3ccc4c(c3)OCO4)C2=O)cc1 (stereo not drawn)	/	-12%	/	4%	/	/
O=C(CSc1nn(-c2ccccc2)c(=S)s1)Nn1cnnc1	-9%	-1%	0%	-9%	-4%	5%
Oc1sc(C=Nc2ccccc2)c2ccccc12	?	6µM*	?	8.9µM*	?	?
COc1ccc(C)cc1NC(=O)Cn1c(=O)cc(C)c2c(C)nn(C)c21	/	-2%	/	/	/	/
Cc1cccc(C2N3CC4(C(C)C)CN2CC(C(C)C)(C3)C4=O)c1 (stereo not drawn)	/	5%	/	/	/	/
Cc1ccc(S(=O)(=O)c2nc(-c3ccccc3)oc2SCC(=O)NC2CCCCC2)cc1	/	0%	/	3%	/	/
O=C(c1sccc1Cl)N1CCN(Cc2ccc3c(c2)OCO3)CC1	5%	-4%	-9%	/	1%	21µM*
O=C(C[n+]1cc(-c2ccccc2)n2c1CCCCC2)c1ccc(Cl)cc1	-9%	0%	-8%	8%	-1%	5%
Cc1cc(NC(=O)CSc2ccc(-c3ccc4c(c3)OCO4)nn2)no1	24%	12µM*	?	14%	21%	?
Cc1ccccc1OCC(=O)NC(=S)Nc1cccc2cc(O)ccc12	5%	3%	0%	/	2%	12%
COc1ccc(-c2cc(N3C(=O)Nc4ccccc4N3O)n[nH]2)c(OC)c1	-2%	15µM*	-10%	-8%	-2%	-20%
CC(C)(C)OC(=O)N1CCC(Cc2cc(-c3ccc(Cl)cc3)no2)(C(=O)O)CC1	0%	?	0%	/	7%	2%
Oc1sc(C=Nc2ccc(F)cc2)c2ccccc12	2.8µM*	?	14%	10µM*	3.2µM*	?
Cc1ccc(-c2cc(C(=O)Nc3nccs3)c3ccccc3n2)c(C)c1	-3%	-6%	-4%	-43%	-3%	13µM*
CC12CCC(C/C1=N\N=C1\NC(=O)/C(=C\c3ccc(Cl)cc3)S1)C2(C)C (stereo not drawn)	16%	6µM*	12%	-30%	8%	?
O=C(COC(=O)C1CC2CCCC(C1)C2=O)Nc1ccccc1 (stereo not drawn)	-1%	-11%	-1%	/	0%	25%
CCc1ccc(NC(=O)c2cccc(N3CCCS3(=O)=O)c2)cc1	/	12µM*	/	/	/	/
COc1cc(/C=N/Nc2nc3ccccc3o2)cc(OC)c1O	8%	15µM*	15%	-6%	1%	-4%
Cc1cc(=O)n(Cc2cccc(Br)c2)c2c1c(C)nn2-c1ccccc1	/	-1%	/	/	/	/
Cc1c(C#N)c(O)[nH]c(=O)c1N=Nc1ccc(Cl)c(C(=O)O)c1	-1%[1.84 µM]	4%	1%	/	-1%	-4%
SMILES	Rab9 prom act	FLuc counter	ELG1 genotox	SMN2 splice enh	NPC1 prom act	ELG1 DNA repair
O=C1N(Cc2ccccc2Cl)c2ccccc2C1(O)c1c[nH]c2ccccc12 (stereo not drawn)	/	0%	/	-7%	/	/
CC(c1ccccc1)c1nnc(NC(=O)Nc2ccccc2F)s1 (stereo not drawn)	7%	?	4%	/	?	?
Cc1sc2ncnc(NCc3cccs3)c2c1C	-31%	2%	4%	-34%	-17%	7%
CCc1cccc(C)c1NC(=O)CCCn1nc(C)c2sc3ccccc3c2c1=O	/	-11%	/	/	/	/
COc1cc2nc(CN3CCN(S(=O)(=O)c4cc(C)ccc4C)CC3)[nH]c(=O)c2cc1OC	/	/	-3%	/	/	15µM*
CC(=O)n1cc(/C=N/NC(=O)c2ccccc2O)c2ccccc21	?	9.5µM*	11%	/	28%	29%
Cc1cccc(NC(=O)c2ccc3nccnc3c2)n1	28%	?	?	/	?	?
c1csc(-c2ccc(N3CCOCC3)nn2)c1	0.5µM*	2.4µM*	?	/	0.4µM*	?
CCOC(=O)N1CCC(NC(=O)c2cnn(-c3ccc(OC)cc3)c2C2CCN(C(=O)OC(C)(C)C)CC2)CC1	/	-1%	/	/	/	/
COc1cccc(NC(=O)c2ccn(C)n2)c1	2.8µM*	?	?	14µM*	?	?
COc1ccc(Nc2nc(-c3cccnc3)cs2)c(OC)c1	?	21µM*	1%	/	3.5µM*	?
Cc1cc(SCC(=O)N2CCC(c3noc4ccc(F)cc34)CC2)nc2ccccc12	-9%	-3%	-16%	-38%	-7%	21µM*
COCCCNc1nc2c(-c3ccc(Cl)cc3)nnn2c2ccccc12	-7%	-1%	-1%	-5%	-3%	16%
COc1cc(C2C(=O)N(C3CCCCCC3)CC(=O)N2Cc2ccccc2)ccc1OC(C)C (stereo not drawn)	/	-16%	/	/	/	/
CCOC(=O)c1csc(NC(=O)C(C)(C)C)n1	0%	-14%	10%	6%	1%	?
O=C(CCCCl)Nc1nc(-c2ccc3c(c2)OCCO3)cs1	3.2µM*	11µM*	5.8µM*	/	3.5µM*	?
COc1cccc(/C=C2\SC(=O)N(CC(=O)NCCCn3ccnc3)C2=O)c1	-1%	24µM*	5%	/	3%	?
CC1CCN(c2ccc(-c3cccc(NS(=O)(=O)c4ccc(Cl)s4)c3)nn2)CC1	/	0.85µM*	/	/	/	/
CCOC(=O)CNC(=O)c1ccc2[nH]c3ccccc3c2c1	-3%	17µM*	7%	-7%	-4%	?
COc1cc(-c2noc(CCC(=O)Nc3cc(C)ccc3C)n2)cc(OC)c1OC	/	-9%	/	-5%	/	/
Cc1cc(C)c(NC(=O)CSc2cn(CC(=O)N3CCOCC3)c3ccccc23)c(C)c1	/	-6%	/	/	/	/
CCc1cccc2c(C(=O)COC(=O)c3ccccc3)c[nH]c12	?	2.4µM*	?	26%	?	?
Cc1cc(C)c(NC(=O)Cn2c(=O)n(Cc3ccco3)c(=O)c3ccc(C(=O)NC4CCCC4)cc32)c(C)c1	/	1%	/	?	/	/

Screening results from PubChem.
